Most compounds without a hit are left out; they make up all but 2.6% or so of the library.
LGR2 inh: blocks bursicon-induced cAMP signaling via Drosophila LGR2; inhibition, % at 9.99 µM; hit rate 0.35% among 380,000; HEK293 LGR2, CRE-luciferase, bursicon-stimulated, 4 h;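 active means drop in luminescence signal, shown as inhibition above about 50% in the replicate tests, limit read from the data, passing the limit was not always enough; inconclusive means probably only some replicates passing the limit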;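 further: agonist challenge used bursicon conditioned medium at about half maximal strength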
TWEAK Fn14 block: inhibitors of TWEAK-Fn14 interaction signaling; TWEAK-stimulated Fn14 reporter cells, luciferase luminescence, 8 h; inhibition, % at 10 µM; hit rate 2% among 360,000; AID 1159606; in the data active means inhibition above about 50%
TROY signal inh: blocks TROY-dependent signaling in reporter cells. inhibition, % at 10 µM. Q293 LMP1-TROYcd NF-kB luciferase reporter, 4 h. hit rate 0.98% among 360,000. AID 1347056;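 active means compounds whose plate-normalised and pattern-corrected inhibition of the luciferase reporter signal at the single screening dose is 50% or more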
LMP1 NFkB inh: inhibitors of Epstein-Barr LMP1-induced NF-kappaB reporter | LMP1-induced NF-kappaB luciferase reporter cells, luminescence | inhibition, % at 12.5 µM | hit rate 0.69% among 350,000 | AID 504558; in the data active means inhibition above about 41%; inconclusive means no clear call, values can overlap the other calls
EWS-Fli block: inhibitors of EWS/Fli oncoprotein transcriptional activity; A673 NR0B1-luciferase reporter, viability-normalised; inhibition, % at 12.6 µM; hit rate 0.67% among 350,000;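 active means mean inhibition of at least 50% after viability correction, with every replicate also passing that limit; inconclusive means mean reaches 50% but only one of two replicates passes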;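 further: firefly luciferase signal divided by Alamar Blue viability fluorescence both relative to DMSO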
Of the large screens only hits and unclear results are named; the others gave an inactive call.

Cc1cccc(C(=O)O/N=C(\N)c2ccccn2)c1	LGR2 inh 100, TWEAK Fn14 block 102, TROY signal inh 85, EWS-Fli block 77
C[C@H]1CN([C@@H](C)CO)C(=O)c2cc(NC(=O)Nc3ccc(F)cc3)ccc2O[C@H]1CN(C)C(=O)Nc1ccc2c(c1)OCO2	none (no result: TWEAK Fn14 block, TROY signal inh, LMP1 NFkB inh)
NNc1nc(Nc2ccc([N+](=O)[O-])cc2)nc(N2CCCCCC2)n1	none
CC1=CC(C)(C)Nc2ccc(OC(=O)CN3C(=O)c4ccccc4C3=O)cc21	TWEAK Fn14 block 89 (no result: LGR2 inh)
Cc1nn(CCCC(=O)Nc2cc(Oc3ccc(F)cc3)cc([N+](=O)[O-])c2)c(C)c1[N+](=O)[O-]	none (no result: EWS-Fli block)
COc1cc(C(=O)O/N=C(\N)c2ccccn2)cc(OC)c1OC	none
CCOC(=O)/C(C#N)=C\c1cc(C)n(-c2ccccc2)c1C	TWEAK Fn14 block 81, TROY signal inh 79 (no result: LGR2 inh, EWS-Fli block)
CC(C)NC(=O)N(C)C[C@H]1Oc2ccc(NC(=O)Nc3ccc(F)cc3)cc2C(=O)N([C@H](C)CO)C[C@H]1C	none (no result: TWEAK Fn14 block, TROY signal inh, LMP1 NFkB inh)
CO[C@H]1CN(C)C(=O)c2ccc(NC(=O)C3CCC3)cc2OC[C@H](C)N(C(=O)NC(C)C)C[C@@H]1C	none (no result: TWEAK Fn14 block, TROY signal inh, LMP1 NFkB inh)
COc1ccc(NC(=O)c2cnn(-c3ccccc3)c2C)cc1	TWEAK Fn14 block 50 (no result: LGR2 inh)
CC1(C)Cc2c(sc(NC(=O)COc3ccc(Cl)cc3)c2C#N)C(C)(C)N1	TWEAK Fn14 block 101 (no result: LGR2 inh, EWS-Fli block)
CCN(CC)S(=O)(=O)c1ccccc1/C=N\O	TWEAK Fn14 block 62 (no result: EWS-Fli block)
COc1cc(O)c2c(c1)oc(=O)c1c3cc(O)c(O)cc3oc21	EWS-Fli block 56 (no result: LGR2 inh, TWEAK Fn14 block, TROY signal inh, LMP1 NFkB inh)
COc1cc(C2CC(=O)c3c([nH]c(C(=O)OCCOC(C)C)c3C)C2)cc(OC)c1OC (stereo not drawn)	TWEAK Fn14 block 61
C[C@H](CO)N1C[C@H](C)[C@H](CN(C)S(=O)(=O)c2cn(C)cn2)Oc2ccc(NS(=O)(=O)c3cccs3)cc2CC1=O	none (no result: TWEAK Fn14 block, TROY signal inh, LMP1 NFkB inh)
O=C(Cc1ccccn1)c1ccc(Cl)cc1	none
Cc1c(N=C/C=C2\N(C)c3ccccc3C2(C)C)c(=O)n(-c2ccccc2)n1C	none
CC1(C)CC[C@]2(C(=O)O)CC[C@]3(C)C(=CC[C@@H]4[C@@]5(C)CC[C@H](O[C@@H]6O[C@H](C(=O)O)[C@@H](O)[C@H](O[C@@H]7OC[C@H](O)[C@H](O)[C@H]7O)[C@H]6O)C(C)(C)[C@@H]5CC[C@]43C)[C@@H]2C1	LGR2 inh inconclusive, TROY signal inh 87, EWS-Fli block inconclusive
O=C(Nc1cnc2sccn2c1=O)c1ccc(Cl)cc1Cl	TWEAK Fn14 block 56 (no result: EWS-Fli block)
O=C(CN1c2ccccc2Sc2ccccc21)NNC(=O)Nc1ccc(Cl)c(Cl)c1	TROY signal inh 59 (no result: LGR2 inh)
COc1cc(C(=O)OCn2nnc3ccccc3c2=O)cc(OC)c1OC	none (no result: LGR2 inh, EWS-Fli block)
COc1ccc(N=Nc2cc(C)ccc2O)cc1	none
O=C(OCCN1C(=O)c2cccc3c(N4CCOCC4)ccc(c23)C1=O)c1ccc(Cl)cc1Cl	TWEAK Fn14 block 90.3 (no result: EWS-Fli block)
O=C(CCCN1C(=O)/C(=C/c2ccccc2Cl)SC1=S)Nc1cccnc1	LMP1 NFkB inh 58.4 (no result: EWS-Fli block)
Cc1ccccc1C(=O)NC(=S)Nc1ccccc1N1CCCC1	none
Cc1ccc(S(=O)(=O)N(C)C[C@@H]2Oc3ccc(NC(=O)C4CC4)cc3C(=O)N([C@@H](C)CO)C[C@@H]2C)cc1	none (no result: TWEAK Fn14 block, TROY signal inh, LMP1 NFkB inh)
Fc1ccccc1Cn1nnc(-c2ccc3c(c2)OCO3)n1	TROY signal inh 53 (no result: LGR2 inh, EWS-Fli block)
CN1[C@@H]2c3ccc(-c4ccccc4F)c(=O)n3C[C@@H]2[C@@H](CO)[C@@H]1C(=O)NCC(F)(F)F	none (no result: TWEAK Fn14 block, TROY signal inh, LMP1 NFkB inh)
CC1Cc2nc(SCC(=O)Nc3ccc4c(c3)OCCO4)n(C)c(=O)c2S1 (stereo not drawn)	TROY signal inh 71 (no result: LGR2 inh, EWS-Fli block)
O=C(Nc1cccc([N+](=O)[O-])c1)c1ccc2ccccc2c1O	TWEAK Fn14 block 53
Cc1ccc2nc3cc([N+](=O)[O-])cc([N+](=O)[O-])c3cc2c1	LGR2 inh inconclusive, TWEAK Fn14 block 87, TROY signal inh 52, EWS-Fli block 61
CC(C)NC(=O)N[C@@H]1C=C[C@H](CC(=O)NC2Cc3ccccc3C2)O[C@@H]1CO	none (no result: TWEAK Fn14 block, TROY signal inh, LMP1 NFkB inh, EWS-Fli block)
O=C(C[C@H]1CC[C@@H]2[C@H](COC[C@@H](O)CN2C(=O)Nc2cccc(Cl)c2)O1)NCC1CCCCC1	none (no result: TWEAK Fn14 block, TROY signal inh, LMP1 NFkB inh)
C[C@H]1CN([C@@H](C)CO)S(=O)(=O)c2ccc(-c3ccccc3)cc2O[C@H]1CN(C)S(=O)(=O)c1ccccc1F	none (no result: TWEAK Fn14 block, TROY signal inh, LMP1 NFkB inh)
Cc1ccc(-n2nc(C(=O)NCc3ccc(C)o3)c3c4ccccc4n(C)c3c2=O)cc1	LMP1 NFkB inh 49 (no result: LGR2 inh, EWS-Fli block)
Cc1nc(-c2ccccc2)sc1C(=O)O	none (no result: LGR2 inh)
CN(C)CCCNc1cc(O)c2ncccc2c1	LGR2 inh 97
CCOc1ccccc1CNS(=O)(=O)c1ccc(-c2cnc(C3CC3)o2)cc1	TROY signal inh 56, EWS-Fli block 59
CCNC(=O)[C@@H]1[C@@H](CO)[C@@H]2Cn3c(ccc(-c4ccc(F)cc4)c3=O)[C@H]1N2C(=O)C1CC1	none (no result: TWEAK Fn14 block, TROY signal inh, LMP1 NFkB inh)
COc1ccc(NC(=O)N(C)C[C@H]2Oc3ccc(NS(=O)(=O)c4cn(C)cn4)cc3C(=O)N([C@@H](C)CO)C[C@H]2C)cc1	none (no result: TWEAK Fn14 block, TROY signal inh, LMP1 NFkB inh)
COc1ccccc1C(=O)NC(=S)N1CCCc2ccccc21	TWEAK Fn14 block 59
CCOC(=O)c1c(C)oc2c1c(C=NCC1CCCO1)c(O)c1ccccc12 (stereo not drawn)	TROY signal inh 69 (no result: LGR2 inh, EWS-Fli block)
Cc1ccc(-c2ccc3c(c2)O[C@@H](CN(C)C(=O)C2CCC2)[C@H](C)CN([C@@H](C)CO)S3(=O)=O)cc1	none (no result: TWEAK Fn14 block, TROY signal inh, LMP1 NFkB inh)
O=C(Oc1c(CN2CCOCC2)cc(Cl)c2cccnc12)c1cccs1	none
C/C(CC(=O)Nc1ccccc1C(F)(F)F)=N\NC(=O)c1cnccn1	none
O=C(Nc1ccccc1)C1=C[C@@H](c2csc3ccccc23)C[C@@H](OCc2ccc(CO)cc2)O1	TROY signal inh 76
COc1cnn(-c2ccccc2)c(=O)c1N(C)C	TROY signal inh 54 (no result: LGR2 inh, EWS-Fli block)
COc1ccc(-c2csc(N3N=C(C)C(C)C3=O)n2)cc1 (stereo not drawn)	none
CN1/C(=C\C=O)C(C)(C)c2ccccc21	none
COc1ccc(OCC(=O)NC(=S)N2CCCc3ccccc32)cc1	TWEAK Fn14 block 55
Fc1ccc2[nH]c3c(NCc4ccccc4)ncnc3c2c1	TROY signal inh 52
Clc1ccc2nc(-c3ccccc3)cn2c1	TWEAK Fn14 block 61
O=[N+]([O-])c1ccc(N=Nc2ncc[nH]2)cc1	TWEAK Fn14 block 85, EWS-Fli block 63
O=c1c(Br)c(Br)cnn1-c1ccccc1	TWEAK Fn14 block 93, TROY signal inh 77, EWS-Fli block inconclusive
C/C=C/c1cnc2c(c1)C(=O)N([C@@H](C)CO)C[C@H](C)[C@H](CN(C)Cc1ccncc1)O2	none (no result: TWEAK Fn14 block, TROY signal inh, LMP1 NFkB inh)
C[C@@H]1CCCCO[C@@H](CN(C)Cc2ccc(C(=O)O)cc2)[C@@H](C)CN([C@H](C)CO)C(=O)c2cc(NC(=O)Cc3ccccc3)ccc2O1	none (no result: TWEAK Fn14 block, TROY signal inh, LMP1 NFkB inh)
CC(=O)Nc1ccc(NC(=O)C2CC(=O)N(c3cccc(C)c3C)C2)cc1 (stereo not drawn)	none (no result: LGR2 inh, EWS-Fli block)
O=c1[nH]c(NC2CCN(S(=O)(=O)c3ccccc3C(F)(F)F)CC2)nc2c1CCCC2	LMP1 NFkB inh 53
O=C1C(=Cc2ccccc2[N+](=O)[O-])Cc2ccccc21	TWEAK Fn14 block 95
Cc1cccc(C(=O)Nc2cccc(C(=O)N/N=C/c3ccccn3)c2)c1	none
COC(=O)c1ccc(CSc2nnc(NC(=O)C3CC(=O)N(c4ccc5c(c4)OCCO5)C3)s2)cc1 (stereo not drawn)	TWEAK Fn14 block 54 (no result: EWS-Fli block)
CC[C@H](C)Cc1cn([C@@H](CCCCNC(=O)OC(C)(C)C)C(=O)NCCCCCCCCCCC(=O)N2CCN(C(=O)OC(C)(C)C)CC2)nn1	TWEAK Fn14 block 59 (no result: LGR2 inh)
